“And” between values parts separate entries of the source, which are not always exact repeats. Equal values may be shown once.

By inhibition is commonly meant the change of the read-out against control, counted positive when it falls.

The target in assay [1] is Sphingosine kinase 1 (Homo sapiens) (UniProt Q9NYA1). The conditions noted are these: at 1 µM.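 Also: mean SPHK1 inhibition value reported from the GSK PKIS kinase panel screen.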
Assay [2] has as its target T1, Sphingosine kinase 2 (Homo sapiens) (UniProt Q9NRA0).
T1 sequence (whole entry): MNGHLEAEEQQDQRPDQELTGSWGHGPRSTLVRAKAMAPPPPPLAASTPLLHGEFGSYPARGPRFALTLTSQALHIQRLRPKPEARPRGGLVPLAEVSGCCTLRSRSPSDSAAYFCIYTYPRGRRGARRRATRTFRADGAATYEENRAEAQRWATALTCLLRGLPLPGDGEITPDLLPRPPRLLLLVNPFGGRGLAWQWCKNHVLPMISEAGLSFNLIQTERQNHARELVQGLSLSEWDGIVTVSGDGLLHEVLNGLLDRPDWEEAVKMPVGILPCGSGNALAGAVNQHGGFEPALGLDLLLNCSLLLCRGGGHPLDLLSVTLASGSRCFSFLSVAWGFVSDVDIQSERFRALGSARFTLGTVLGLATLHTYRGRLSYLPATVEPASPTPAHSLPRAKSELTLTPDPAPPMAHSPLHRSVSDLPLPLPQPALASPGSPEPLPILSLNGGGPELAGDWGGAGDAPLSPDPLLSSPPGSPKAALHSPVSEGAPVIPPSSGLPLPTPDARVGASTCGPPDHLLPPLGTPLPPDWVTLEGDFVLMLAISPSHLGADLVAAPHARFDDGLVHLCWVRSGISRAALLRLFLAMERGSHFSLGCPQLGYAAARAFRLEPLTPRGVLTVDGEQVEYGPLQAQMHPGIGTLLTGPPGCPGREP
The conditions noted are these: at 0.1 µM.

The target of assay [3] is T1, Sphingosine kinase 2 (Homo sapiens). The conditions noted are these: at 1 µM.
The target of assay [4] is Casein kinase II subunit alpha (Homo sapiens) (UniProt P68400). Particulars: at 0.1 µM.
Casein kinase II subunit alpha (Homo sapiens), sequence (P68400 whole entry, looked up): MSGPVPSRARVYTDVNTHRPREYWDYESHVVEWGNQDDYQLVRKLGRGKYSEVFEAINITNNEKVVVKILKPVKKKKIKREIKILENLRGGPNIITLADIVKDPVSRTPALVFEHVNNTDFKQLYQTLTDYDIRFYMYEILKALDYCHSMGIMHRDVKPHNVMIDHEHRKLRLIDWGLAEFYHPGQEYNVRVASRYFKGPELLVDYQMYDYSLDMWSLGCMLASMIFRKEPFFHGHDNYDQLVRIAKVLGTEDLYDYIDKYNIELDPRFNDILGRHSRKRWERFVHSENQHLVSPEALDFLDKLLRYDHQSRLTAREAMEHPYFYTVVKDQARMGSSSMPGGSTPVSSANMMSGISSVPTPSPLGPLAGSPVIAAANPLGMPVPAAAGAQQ
Assay [5] shares this target. Particulars: at 1 µM.
Assay [6] concerns the target T2, Inhibitor of nuclear factor kappa-B kinase subunit alpha (Homo sapiens) (UniProt O15111).
T2 sequence (whole entry): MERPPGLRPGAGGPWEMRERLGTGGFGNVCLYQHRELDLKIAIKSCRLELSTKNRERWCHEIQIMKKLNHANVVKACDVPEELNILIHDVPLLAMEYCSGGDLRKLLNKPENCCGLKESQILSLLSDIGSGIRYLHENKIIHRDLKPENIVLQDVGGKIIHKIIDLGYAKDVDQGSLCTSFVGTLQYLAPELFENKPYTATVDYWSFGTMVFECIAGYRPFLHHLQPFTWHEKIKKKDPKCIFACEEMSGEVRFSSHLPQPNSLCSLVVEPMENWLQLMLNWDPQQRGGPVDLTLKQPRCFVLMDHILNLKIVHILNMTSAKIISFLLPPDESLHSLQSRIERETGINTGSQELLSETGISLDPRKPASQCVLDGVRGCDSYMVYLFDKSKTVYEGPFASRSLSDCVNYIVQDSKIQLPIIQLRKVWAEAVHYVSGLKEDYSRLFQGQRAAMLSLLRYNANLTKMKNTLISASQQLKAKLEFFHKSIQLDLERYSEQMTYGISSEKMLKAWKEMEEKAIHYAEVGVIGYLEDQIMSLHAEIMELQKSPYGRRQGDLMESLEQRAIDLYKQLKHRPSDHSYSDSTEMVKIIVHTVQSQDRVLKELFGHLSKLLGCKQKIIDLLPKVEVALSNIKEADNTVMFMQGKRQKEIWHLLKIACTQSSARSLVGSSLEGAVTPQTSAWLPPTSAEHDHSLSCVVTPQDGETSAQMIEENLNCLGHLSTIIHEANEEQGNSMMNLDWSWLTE
The conditions noted are these: at 0.1 µM.

For assay [7], the target named is T2, Inhibitor of nuclear factor kappa-B kinase subunit alpha (Homo sapiens). Particulars: at 1 µM.
For assay [8], the target named is T3, Inhibitor of nuclear factor kappa-B kinase subunit beta (Homo sapiens) (UniProt O14920).
T3 sequence (whole entry): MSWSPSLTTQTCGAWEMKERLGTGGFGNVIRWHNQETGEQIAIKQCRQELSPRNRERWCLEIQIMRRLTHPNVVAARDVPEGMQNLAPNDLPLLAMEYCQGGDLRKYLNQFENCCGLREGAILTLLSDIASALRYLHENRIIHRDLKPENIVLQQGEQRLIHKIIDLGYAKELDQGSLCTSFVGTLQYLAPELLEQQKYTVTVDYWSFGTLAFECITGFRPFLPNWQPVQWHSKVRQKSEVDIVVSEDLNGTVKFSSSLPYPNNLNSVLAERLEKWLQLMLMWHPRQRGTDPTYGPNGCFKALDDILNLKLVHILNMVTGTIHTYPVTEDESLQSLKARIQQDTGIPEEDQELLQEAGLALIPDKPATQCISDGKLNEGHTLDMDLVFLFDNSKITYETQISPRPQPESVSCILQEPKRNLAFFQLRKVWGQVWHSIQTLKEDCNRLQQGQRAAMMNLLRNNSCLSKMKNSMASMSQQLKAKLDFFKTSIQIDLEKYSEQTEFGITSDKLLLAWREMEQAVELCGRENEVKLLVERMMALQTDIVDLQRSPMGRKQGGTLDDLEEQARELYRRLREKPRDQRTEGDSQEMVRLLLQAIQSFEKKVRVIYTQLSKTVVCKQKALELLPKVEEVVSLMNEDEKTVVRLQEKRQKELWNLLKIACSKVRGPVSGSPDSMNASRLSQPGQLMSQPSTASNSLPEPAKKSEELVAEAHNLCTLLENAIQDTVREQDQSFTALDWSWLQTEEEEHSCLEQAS
The conditions noted are these: at 0.1 µM.

Assay [9] addresses T3, Inhibitor of nuclear factor kappa-B kinase subunit beta (Homo sapiens). The conditions noted are these: at 1 µM.
The target in assay [10] is T4, Inhibitor of nuclear factor kappa-B kinase subunit epsilon (Homo sapiens) (UniProt Q14164).
T4 sequence (whole entry): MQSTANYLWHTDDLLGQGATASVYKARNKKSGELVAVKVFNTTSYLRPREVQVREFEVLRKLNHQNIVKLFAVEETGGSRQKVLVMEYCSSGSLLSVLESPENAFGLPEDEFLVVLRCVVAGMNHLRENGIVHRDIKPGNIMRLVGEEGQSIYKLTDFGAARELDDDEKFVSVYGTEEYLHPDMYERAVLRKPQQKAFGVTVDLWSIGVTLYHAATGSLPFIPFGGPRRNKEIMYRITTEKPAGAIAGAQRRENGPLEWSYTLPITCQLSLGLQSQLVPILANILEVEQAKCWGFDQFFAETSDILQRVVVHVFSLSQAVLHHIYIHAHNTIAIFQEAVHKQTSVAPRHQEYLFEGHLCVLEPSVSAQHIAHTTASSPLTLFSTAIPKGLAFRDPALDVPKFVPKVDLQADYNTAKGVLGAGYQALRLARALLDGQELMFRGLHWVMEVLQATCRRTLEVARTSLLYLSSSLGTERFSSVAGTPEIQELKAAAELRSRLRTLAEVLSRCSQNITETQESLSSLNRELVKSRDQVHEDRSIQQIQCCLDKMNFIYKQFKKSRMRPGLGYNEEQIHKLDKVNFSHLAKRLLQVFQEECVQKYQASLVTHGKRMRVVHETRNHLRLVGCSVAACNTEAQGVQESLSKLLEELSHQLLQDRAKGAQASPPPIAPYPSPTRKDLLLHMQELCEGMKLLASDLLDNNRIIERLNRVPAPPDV
The conditions noted are these: at 0.1 µM.

For assay [11], the target named is T4, Inhibitor of nuclear factor kappa-B kinase subunit epsilon (Homo sapiens). Particulars: at 1 µM.
For assay [12], the target named is T5, Serine/threonine-protein kinase Nek1 (Homo sapiens) (UniProt Q96PY6).
T5 sequence (whole entry): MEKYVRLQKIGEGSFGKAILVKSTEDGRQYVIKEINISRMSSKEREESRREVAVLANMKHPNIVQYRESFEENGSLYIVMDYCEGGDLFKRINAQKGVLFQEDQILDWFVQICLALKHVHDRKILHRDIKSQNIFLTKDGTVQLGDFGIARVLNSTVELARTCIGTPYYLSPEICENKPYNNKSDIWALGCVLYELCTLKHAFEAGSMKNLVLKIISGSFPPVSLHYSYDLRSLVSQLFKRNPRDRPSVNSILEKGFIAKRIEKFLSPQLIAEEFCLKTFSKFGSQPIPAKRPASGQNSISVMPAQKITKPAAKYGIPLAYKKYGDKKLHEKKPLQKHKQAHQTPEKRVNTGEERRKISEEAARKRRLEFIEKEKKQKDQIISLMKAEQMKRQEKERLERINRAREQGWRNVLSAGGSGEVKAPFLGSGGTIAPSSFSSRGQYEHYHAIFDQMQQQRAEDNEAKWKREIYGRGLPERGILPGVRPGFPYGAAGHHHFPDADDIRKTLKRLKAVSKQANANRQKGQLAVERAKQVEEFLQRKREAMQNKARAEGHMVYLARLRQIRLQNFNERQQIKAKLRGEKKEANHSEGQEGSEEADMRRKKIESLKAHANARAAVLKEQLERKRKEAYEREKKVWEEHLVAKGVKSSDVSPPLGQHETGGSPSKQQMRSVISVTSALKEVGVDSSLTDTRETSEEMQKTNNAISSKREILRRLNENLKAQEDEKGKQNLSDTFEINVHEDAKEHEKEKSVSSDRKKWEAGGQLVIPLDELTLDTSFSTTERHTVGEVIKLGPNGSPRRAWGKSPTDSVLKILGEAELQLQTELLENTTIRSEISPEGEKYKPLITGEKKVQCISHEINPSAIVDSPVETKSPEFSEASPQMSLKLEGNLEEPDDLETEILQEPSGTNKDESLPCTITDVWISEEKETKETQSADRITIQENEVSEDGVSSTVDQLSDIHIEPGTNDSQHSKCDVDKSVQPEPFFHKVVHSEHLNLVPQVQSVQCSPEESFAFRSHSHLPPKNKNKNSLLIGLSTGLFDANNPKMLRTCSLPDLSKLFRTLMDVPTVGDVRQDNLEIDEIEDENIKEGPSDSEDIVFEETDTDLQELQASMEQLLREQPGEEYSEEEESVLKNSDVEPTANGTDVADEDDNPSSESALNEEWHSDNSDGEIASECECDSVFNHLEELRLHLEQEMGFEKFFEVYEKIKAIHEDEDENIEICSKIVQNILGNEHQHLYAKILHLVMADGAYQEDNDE
Particulars: at 0.1 µM.

Assay [13] concerns the target T5, Serine/threonine-protein kinase Nek1 (Homo sapiens). Particulars: at 1 µM.
In assay [14] the target is T6, Serine/threonine-protein kinase Nek2 (Homo sapiens) (UniProt P51955).
T6 sequence (whole entry): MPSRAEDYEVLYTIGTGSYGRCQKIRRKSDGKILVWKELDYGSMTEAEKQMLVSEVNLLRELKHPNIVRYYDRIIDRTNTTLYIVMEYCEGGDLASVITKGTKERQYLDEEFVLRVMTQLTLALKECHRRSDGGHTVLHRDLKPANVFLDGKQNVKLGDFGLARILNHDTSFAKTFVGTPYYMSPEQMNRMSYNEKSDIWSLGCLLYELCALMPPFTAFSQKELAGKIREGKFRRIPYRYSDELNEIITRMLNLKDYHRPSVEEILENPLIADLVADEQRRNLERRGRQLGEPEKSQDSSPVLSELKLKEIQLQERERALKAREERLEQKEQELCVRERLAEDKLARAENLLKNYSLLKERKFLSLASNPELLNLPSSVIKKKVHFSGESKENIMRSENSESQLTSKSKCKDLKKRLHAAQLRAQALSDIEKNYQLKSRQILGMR
Particulars: at 0.1 µM.

The target in assay [15] is T6, Serine/threonine-protein kinase Nek2 (Homo sapiens). The conditions noted are these: at 1 µM.
Assay [16] concerns the target Serine/threonine-protein kinase Nek6 (Homo sapiens) (UniProt Q9HC98). The conditions noted are these: at 0.1 µM.
Assay [17] has the same target. Particulars: at 1 µM.
The target of assay [18] is Serine/threonine-protein kinase Nek7 (Homo sapiens) (UniProt Q8TDX7). The conditions noted are these: at 0.1 µM.
Serine/threonine-protein kinase Nek7 (Homo sapiens), sequence (Q8TDX7 whole entry, looked up): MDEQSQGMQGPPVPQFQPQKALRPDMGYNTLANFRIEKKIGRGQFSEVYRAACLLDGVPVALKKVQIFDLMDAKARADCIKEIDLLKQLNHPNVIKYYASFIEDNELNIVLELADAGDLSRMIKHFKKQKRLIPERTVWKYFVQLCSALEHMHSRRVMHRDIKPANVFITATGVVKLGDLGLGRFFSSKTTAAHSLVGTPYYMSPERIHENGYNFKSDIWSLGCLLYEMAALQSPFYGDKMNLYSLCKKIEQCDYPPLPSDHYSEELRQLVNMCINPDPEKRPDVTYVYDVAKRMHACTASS
Assay [19] shares this target. Particulars: at 1 µM.
The target in assay [20] is T7, Serine/threonine-protein kinase Nek9 (Homo sapiens) (UniProt Q8TD19).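 Also: reported value is the mean percent inhibition of NEK9.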
T7 sequence (whole entry): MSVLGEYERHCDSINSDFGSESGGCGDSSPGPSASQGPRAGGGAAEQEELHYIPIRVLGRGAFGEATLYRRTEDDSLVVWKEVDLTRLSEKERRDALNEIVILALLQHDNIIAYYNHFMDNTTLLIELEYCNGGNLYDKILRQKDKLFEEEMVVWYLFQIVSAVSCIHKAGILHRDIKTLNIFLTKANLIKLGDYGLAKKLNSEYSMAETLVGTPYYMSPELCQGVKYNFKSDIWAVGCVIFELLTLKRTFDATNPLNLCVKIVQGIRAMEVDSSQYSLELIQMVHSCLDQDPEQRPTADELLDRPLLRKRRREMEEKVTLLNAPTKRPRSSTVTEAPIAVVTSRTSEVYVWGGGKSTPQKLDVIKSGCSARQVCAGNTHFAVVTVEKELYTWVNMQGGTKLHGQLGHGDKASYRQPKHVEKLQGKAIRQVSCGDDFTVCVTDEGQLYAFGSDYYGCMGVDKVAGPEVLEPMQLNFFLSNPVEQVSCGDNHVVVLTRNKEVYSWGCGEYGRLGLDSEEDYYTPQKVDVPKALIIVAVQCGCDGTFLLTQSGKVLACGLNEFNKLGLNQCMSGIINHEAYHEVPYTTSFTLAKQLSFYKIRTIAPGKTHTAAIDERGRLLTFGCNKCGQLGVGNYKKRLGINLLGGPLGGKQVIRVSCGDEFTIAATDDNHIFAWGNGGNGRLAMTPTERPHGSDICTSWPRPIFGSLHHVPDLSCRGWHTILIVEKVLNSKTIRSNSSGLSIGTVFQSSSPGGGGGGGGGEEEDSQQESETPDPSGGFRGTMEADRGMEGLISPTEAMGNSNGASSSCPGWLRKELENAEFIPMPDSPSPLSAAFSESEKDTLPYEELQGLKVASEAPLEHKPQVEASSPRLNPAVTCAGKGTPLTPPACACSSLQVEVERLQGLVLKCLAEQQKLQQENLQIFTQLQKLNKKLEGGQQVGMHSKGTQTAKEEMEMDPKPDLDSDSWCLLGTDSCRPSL
Particulars: at 0.1 µM.

Serine/threonine-protein kinase Nek6 (Homo sapiens), sequence (Q9HC98 whole entry): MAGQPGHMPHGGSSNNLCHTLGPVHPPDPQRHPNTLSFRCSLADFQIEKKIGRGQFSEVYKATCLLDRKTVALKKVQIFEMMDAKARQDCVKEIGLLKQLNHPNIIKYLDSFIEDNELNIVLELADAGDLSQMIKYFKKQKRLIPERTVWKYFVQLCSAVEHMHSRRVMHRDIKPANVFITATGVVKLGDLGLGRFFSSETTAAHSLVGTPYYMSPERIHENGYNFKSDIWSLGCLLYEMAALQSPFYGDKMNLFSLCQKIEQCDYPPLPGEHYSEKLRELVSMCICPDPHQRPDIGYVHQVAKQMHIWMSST
Sphingosine kinase 1 (Homo sapiens), sequence (Q9NYA1 whole entry): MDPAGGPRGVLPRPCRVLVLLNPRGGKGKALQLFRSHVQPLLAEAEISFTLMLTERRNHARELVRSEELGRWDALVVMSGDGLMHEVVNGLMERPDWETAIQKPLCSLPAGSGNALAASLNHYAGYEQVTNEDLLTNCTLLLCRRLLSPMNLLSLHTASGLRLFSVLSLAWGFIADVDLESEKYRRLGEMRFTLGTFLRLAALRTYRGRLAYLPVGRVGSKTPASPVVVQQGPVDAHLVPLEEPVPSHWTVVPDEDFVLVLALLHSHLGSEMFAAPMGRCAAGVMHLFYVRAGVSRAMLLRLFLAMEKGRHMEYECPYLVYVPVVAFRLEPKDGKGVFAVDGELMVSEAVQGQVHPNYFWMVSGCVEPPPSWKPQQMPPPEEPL

For `CN1CCC(C(=O)Nc2n[nH]c3nc(-c4ccc(O)cc4)c(Br)cc23)CC1`, the inhibition was 0.24% and -1.35% in [1]; 0.67% and 1.32% in assay [2]; 1.49% and 0% in assay [3]; 6.41% and 0.96% in assay [4]; 13.3% and 1.03% in [5]; 1.72% and -1.22% in assay [6]. In addition, the inhibition is -1.54% and 2.39% in [7]; 6.9% and 3.32% in assay [8]; 12.8% and 4.3% in [9]; 8.54% and 3.19% in assay [10]; 9.87% and 4.68% in assay [11]; 2.56% and 2.33% in [12]. Further, the inhibition in assay [13] is 5.56% and 3.3%; in assay [14], 4.35% and 2.88%; in [15] it was 2.67% and 2.08%; in [16], 3.12% and 2.62%; in [17], 6.77% and 0.79%; in assay [18], 7.02% and 1.88%. In addition, the inhibition in assay [19] was 10% and 8.97%; in [20], 9.98% and 4.62%.

Source of the values: ChEMBL document CHEMBL1961873, “Compounds: GSK PKIS; Assays: Nanosyn kinase panel” (2012).
